# Data from PubChem BioAssay (NCATS).
# “And” between values parts separate entries of the source, which are not always exact repeats. Identical values can stand only once. A number with no mark means an inactive call. Results filed as inconclusive are left out. Entries that show only a call come without a potency. The source made the active and inactive calls. Unless noted, calls come from the whole dose curve; as a rule, active = well fitted curve in the direction sought with a large enough effect; inconclusive = small, poorly fitted or top-dose-only effect, or another doubt; inactive = no such curve, though single readings can be large; an effect the other way counts as inactive or inconclusive.
# Tests used:
# [1] = target: Lysosomal acid glucosylceramidase (Homo sapiens) (UniProt P04062); experiment: Glucocerebrosidase-p2 (AID 348; in the data active = potency below about 10 µM; note: potency is the fitted concentration of half-maximal effect); settings: purified GBA, blue fluorogenic substrate, 40 min
# Chain of Lysosomal acid glucosylceramidase (Homo sapiens) (P04062 whole entry, looked up): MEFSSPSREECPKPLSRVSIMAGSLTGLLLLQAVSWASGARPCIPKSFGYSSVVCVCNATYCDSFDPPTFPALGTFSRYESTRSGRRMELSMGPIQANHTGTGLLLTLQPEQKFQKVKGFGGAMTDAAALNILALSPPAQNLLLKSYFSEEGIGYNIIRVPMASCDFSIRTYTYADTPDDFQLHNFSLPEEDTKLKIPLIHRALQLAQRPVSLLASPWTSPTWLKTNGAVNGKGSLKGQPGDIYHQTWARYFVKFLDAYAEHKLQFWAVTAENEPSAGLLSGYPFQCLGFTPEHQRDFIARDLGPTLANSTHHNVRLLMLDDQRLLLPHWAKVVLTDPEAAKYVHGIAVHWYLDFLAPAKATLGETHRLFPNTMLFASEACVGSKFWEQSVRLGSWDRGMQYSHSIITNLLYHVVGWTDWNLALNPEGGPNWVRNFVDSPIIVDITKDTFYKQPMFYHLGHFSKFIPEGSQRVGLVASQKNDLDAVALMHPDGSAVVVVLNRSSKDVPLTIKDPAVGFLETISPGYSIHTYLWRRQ
# Method in brief: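 Normal human glucocerebrosidase (0.2 nM) with blue fluorogenic substrate (80 uM final) in citrate/phosphate pH 5.9 with 10mM sodium taurocholate, 0.01% tween-20; 40 min RT, NaOH/glycine stop; fluorescence Ex 365/Em 440; AC50 from a titration from 0.6 nM upwards.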
# [2] = target: Cytochrome P450 2D6 (Homo sapiens) (UniProt P10635); experiment: qHTS Assay for Inhibitors and Substrates of Cytochrome P450 2D6 (AID 891); settings: recombinant CYP2D6, luciferin-ME EGE luminescence; series mostly up to 57.1 µM; note: nearly all actives have a fitted effect of over 60% in size; note: potency is the fitted concentration of half-maximal effect
# Chain of Cytochrome P450 2D6 (Homo sapiens) (P10635 whole entry, looked up): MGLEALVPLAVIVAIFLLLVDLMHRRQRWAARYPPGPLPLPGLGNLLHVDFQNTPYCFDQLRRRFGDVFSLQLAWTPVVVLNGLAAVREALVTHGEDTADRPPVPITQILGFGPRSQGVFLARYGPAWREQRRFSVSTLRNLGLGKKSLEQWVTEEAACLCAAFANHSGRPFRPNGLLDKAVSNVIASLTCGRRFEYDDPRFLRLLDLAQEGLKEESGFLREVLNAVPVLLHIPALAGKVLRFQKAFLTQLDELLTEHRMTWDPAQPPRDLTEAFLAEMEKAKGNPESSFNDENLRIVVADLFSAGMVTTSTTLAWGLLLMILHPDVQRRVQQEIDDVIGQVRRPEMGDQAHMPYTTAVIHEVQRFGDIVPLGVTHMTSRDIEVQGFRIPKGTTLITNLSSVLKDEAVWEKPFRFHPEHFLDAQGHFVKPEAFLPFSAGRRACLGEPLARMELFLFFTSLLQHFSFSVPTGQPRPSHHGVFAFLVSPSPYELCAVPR
# Method in brief: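 Luminescent read-out of luciferin formed by 5 nM human CYP2D6 demethylating 30 uM Luciferin-ME EGE (Km level) over 60 min at room temperature after NADPH regeneration addition. Data normalized to full inhibition by 1.43 uM quinidine.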
# [3] = qHTS Assay for Identification of Small Molecule Agonists for Hypoxia Response Element Signaling Pathway (AID 914; active = well fitted activation curve with a large enough effect in the signal ratio, with a control signal flat, not every such curve was filed as active; the % refers to the signal ratio; note: potency is the fitted concentration of half-maximal effect); settings: ME-180 (cervical carcinoma) HRE-bla reporter, beta-lactamase ratio, CoCl2, 17 h; activation: active compounds read high
# Method in brief: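 A beta-lactamase reporter under hypoxia response element control in ME-180 cells served as the system. Compound titrations plus EC50 CoCl2 ran 17 h at 37 degrees Celsius; AC50 values were fitted from %Activity.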
# [4] = Confirmation and Secondary Assay for Modulators of Hemoglobin Beta Chain Splicing at IVS2 654 locus (AID 910); settings: HeLa EGFP-654 splicing reporter, GFP fluorescence, 48 h; series mostly up to 38.3 µM;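 note: per-well total GFP intensity by laser scanning cytometry after 2-day treatment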
# Method in brief: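 HeLa cells stably carrying EGFP interrupted by mutant beta-globin IVS2-654 intron (CMV-driven) were treated with compound for 2 days at 37C; corrected splicing was scored as total peak GFP intensity per well (488 nm excitation, 500-520 nm emission).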
# [5] = Confirmation and Secondary Assay for Modulators of Hemoglobin Beta Chain Splicing at IVS2 705 locus (AID 930); settings: HeLa EGFP-705 splicing reporter, GFP fluorescence, 48 h; series mostly up to 38.3 µM;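 note: HeLa cells stably expressing the EGFP-705 splicing reporter; GFP fluorescence per well restored by corrected splicing of the IVS2-705 intron in EGFP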
# Method in brief: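 Fluorescence gain (488 nm laser, 500-520 nm PMT) reflects restored correct splicing of a mutant IVS2-705 intron inside EGFP in stably transfected HeLa cells after 2-day compound treatment.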
# [6] = target: Pyruvate kinase (Leishmania mexicana) (UniProt Q27686); experiment: qHTS Validation Assay for Inhibitors of Leishmania Mexicana Pyruvate Kinase (AID 945); settings: purified L. mexicana pyruvate kinase, enzyme activity, E451W mutant enzyme; series mostly up to 57.5 µM
# Chain of Pyruvate kinase (Leishmania mexicana) (Q27686 2-499 E452W): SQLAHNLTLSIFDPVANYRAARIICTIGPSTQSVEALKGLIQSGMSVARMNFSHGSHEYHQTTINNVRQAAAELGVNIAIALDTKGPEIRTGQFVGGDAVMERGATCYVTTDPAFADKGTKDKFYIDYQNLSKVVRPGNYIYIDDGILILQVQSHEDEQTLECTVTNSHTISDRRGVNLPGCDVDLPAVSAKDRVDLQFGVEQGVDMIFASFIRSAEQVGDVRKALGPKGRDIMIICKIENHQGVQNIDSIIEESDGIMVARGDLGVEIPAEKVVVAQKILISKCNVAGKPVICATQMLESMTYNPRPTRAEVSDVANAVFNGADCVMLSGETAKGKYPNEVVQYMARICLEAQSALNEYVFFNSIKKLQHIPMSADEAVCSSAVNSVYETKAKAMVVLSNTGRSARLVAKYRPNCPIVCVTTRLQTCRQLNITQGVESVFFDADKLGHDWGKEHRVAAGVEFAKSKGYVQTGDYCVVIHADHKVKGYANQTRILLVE
# Method in brief: (§1)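 Compounds are tested as eight-point concentration series. Reactions contain 0.2 nM LmPYK E451W, 0.5 mM PEP, 0.1 mM ADP, 7 mM MgCl2 and 50 mM KCl at pH 7.2, run 1 h at room temperature, then read by PKLight luminescence.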
# [7] = S16 Schwann cell viability assay (CellTiter-Glo assay) (AID 624031); settings: S16 rat Schwann cells viability, 24 h; series mostly up to 25.7 µM;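 note: native untransfected S16 rat Schwann cells; cellular ATP luminescence as a viability measure; nearly all actives have a fitted effect of over 70% in size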
# Method in brief: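 Parental S16 cells, 24 h compound, 37 °C. ATP-luminescence viability; DMSO = 0% activity, empty wells as reference; curves classified by fit quality and efficacy.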
# [8] = target: Cytochrome P450 3A4 (Homo sapiens) (UniProt P08684); experiment: qHTS Assay for Inhibitors and Substrates of Cytochrome P450 3A4 (AID 884); settings: recombinant CYP3A4, Luciferin-PPXE luminescence; series mostly up to 57.1 µM; note: nearly all actives have a fitted effect of over 50% in size
# Chain of Cytochrome P450 3A4 (Homo sapiens) (P08684 whole entry, looked up): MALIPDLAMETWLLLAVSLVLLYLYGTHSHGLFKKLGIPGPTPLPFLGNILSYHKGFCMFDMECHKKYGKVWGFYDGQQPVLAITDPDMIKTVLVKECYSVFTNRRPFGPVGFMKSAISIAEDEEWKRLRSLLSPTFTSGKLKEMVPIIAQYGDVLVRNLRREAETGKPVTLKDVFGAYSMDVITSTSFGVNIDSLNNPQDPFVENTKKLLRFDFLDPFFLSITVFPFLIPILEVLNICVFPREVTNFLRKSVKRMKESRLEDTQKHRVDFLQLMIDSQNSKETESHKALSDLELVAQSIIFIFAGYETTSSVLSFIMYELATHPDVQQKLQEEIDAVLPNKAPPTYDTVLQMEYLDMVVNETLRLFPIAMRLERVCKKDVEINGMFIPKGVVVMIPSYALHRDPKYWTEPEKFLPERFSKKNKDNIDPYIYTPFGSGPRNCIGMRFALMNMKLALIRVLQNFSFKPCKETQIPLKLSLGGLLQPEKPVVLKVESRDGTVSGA
# Method in brief: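 Luminescent readout of luciferin produced by CYP3A4 (20 nM) dealkylation of Luciferin-PPXE, 25 uM (its KM). NADPH-driven reaction ran 60 min at RT after 10 min compound preincubation; data scaled to 57 uM ketoconazole as 100% inhibition.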
# [9] = target: Cytochrome P450 2C9 (Homo sapiens) (UniProt P11712); experiment: qHTS Assay for Inhibitors and Substrates of Cytochrome P450 2C9 (AID 883); settings: recombinant CYP2C9, luciferin-H luminescence, 60 min; series mostly up to 57.1 µM; note: nearly all actives have a fitted effect of over 60% in size; note: potency is the fitted concentration of half-maximal effect
# Chain of Cytochrome P450 2C9 (Homo sapiens) (P11712 whole entry, looked up): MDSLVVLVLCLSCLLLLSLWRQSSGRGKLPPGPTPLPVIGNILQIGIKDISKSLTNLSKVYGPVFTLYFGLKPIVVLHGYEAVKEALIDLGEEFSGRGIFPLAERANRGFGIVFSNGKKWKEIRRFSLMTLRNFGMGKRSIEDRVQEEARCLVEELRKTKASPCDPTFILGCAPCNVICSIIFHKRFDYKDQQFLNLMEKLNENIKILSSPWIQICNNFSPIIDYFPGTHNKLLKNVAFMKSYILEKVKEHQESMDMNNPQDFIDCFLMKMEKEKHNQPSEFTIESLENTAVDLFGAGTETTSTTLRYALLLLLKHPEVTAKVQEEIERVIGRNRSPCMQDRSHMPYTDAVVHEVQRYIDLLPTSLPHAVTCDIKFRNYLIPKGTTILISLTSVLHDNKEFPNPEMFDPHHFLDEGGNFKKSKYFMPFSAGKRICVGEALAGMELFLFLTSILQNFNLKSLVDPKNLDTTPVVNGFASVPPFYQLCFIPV
# Method in brief: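 A luminogenic readout tracked human CYP2C9 (10nM) converting deoxyluciferin (100uM, at KM) in 25mM KPO4 during 60 min at 37C with regenerated NADPH. Values normalized to 57uM sulphaphenazole as complete inhibition.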
# [10] = qHTS Assay for Identification of Small Molecule Antagonists for NFkB Signaling Pathway (AID 895; active = well fitted inhibition curve with a large enough effect in the signal ratio, with a control signal flat, not every such curve was filed as active; the % refers to the signal ratio); settings: NFkB beta-lactamase reporter cells, FRET ratio 460/530, stimulated with 10 pM TNF alpha; series mostly up to 38.3 µM
# Method in brief: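 NFkB-bla ME-180 cervical carcinoma cells with beta-lactamase reporter under NFkB response element; compounds added, then TNF alpha at 10 pM final (EC50), 5 h at 37 C. LiveBLAzer substrate 2 h, room temperature; emission 460/530 nm at 405 nm excitation.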
# [11] = target: Muscarinic acetylcholine receptor M1 (Rattus norvegicus) (UniProt P08482); experiment: qHTS Assay for Antagonists of Acetylcholine Muscarinic M1 Receptor: Kinetic Measurement of Intracellular Calcium Response (AID 943); settings: M1-expressing cells, kinetic intracellular calcium fluorescence; series mostly up to 35.3 µM;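 note: Fluo-4 calcium signal as peak divided by basal fluorescence over 4 min; nearly all actives have a fitted effect of over 75% in size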
# Chain of Muscarinic acetylcholine receptor M1 (Rattus norvegicus) (P08482 whole entry, looked up): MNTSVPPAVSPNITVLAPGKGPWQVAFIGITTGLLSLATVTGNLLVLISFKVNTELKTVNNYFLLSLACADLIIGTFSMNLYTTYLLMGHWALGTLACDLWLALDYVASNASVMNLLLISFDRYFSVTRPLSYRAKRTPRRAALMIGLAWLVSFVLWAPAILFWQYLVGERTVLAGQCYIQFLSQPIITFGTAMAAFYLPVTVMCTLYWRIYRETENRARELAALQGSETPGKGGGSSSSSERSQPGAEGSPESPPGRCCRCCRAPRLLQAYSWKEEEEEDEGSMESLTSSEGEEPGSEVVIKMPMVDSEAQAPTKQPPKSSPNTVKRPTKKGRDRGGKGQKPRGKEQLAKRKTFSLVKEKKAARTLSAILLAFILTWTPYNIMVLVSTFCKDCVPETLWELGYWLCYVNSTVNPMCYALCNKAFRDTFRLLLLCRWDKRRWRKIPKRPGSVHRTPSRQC
# Method in brief: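 Quantitative HTS in CHO-M1 (rat receptor) cells: 10 min compound exposure ahead of 100 nM carbachol, Fluo-4 fluorescence followed 4 min, value expressed as peak-to-basal ratio.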
# [12] = target: Alpha-galactosidase A (Homo sapiens) (UniProt P06280); experiment: Counterscreen for Glucocerebrosidase Inhibitors: qHTS Assay for Human alpha-Galactosidase at pH 4.5 (AID 992); settings: purified enzyme, fluorogenic substrate; series mostly up to 76.9 µM
# Chain of Alpha-galactosidase A (Homo sapiens) (P06280 whole entry, looked up): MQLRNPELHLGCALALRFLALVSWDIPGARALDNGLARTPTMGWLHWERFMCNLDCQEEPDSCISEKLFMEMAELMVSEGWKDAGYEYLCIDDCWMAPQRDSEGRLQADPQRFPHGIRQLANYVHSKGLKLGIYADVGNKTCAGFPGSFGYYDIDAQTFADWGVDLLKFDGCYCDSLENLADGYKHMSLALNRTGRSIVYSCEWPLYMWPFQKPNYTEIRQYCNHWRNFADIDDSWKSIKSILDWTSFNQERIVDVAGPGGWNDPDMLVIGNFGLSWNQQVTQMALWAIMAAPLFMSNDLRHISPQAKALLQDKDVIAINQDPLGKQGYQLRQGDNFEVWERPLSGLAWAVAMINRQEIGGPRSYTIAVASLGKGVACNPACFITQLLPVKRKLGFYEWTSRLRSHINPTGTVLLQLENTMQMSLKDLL
# Method in brief: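 Citrate buffer pH 4.5, Tween-20 0.005%. Enzyme 2 nM, substrate 80 uM, 20 min RT. Stop pH 10. Fluorescence Ex 365/Em 440. AC50 by Hill fit.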
# [13] = target: Pyruvate kinase (Leishmania mexicana) (UniProt Q27686); experiment: qHTS Validation Assay for Activators of Leishmania Mexicana Pyruvate Kinase (AID 959); settings: purified L. mexicana pyruvate kinase, enzyme activity
# Method in brief: as §1
# [14] = target: Cytochrome P450 2C19 (Homo sapiens) (UniProt P33261); experiment: qHTS Assay for Inhibitors and Substrates of Cytochrome P450 2C19 (AID 899); settings: recombinant CYP2C19, luciferin-H EGE luminescence; series mostly up to 57.1 µM; note: nearly all actives have a fitted effect of over 60% in size
# Chain of Cytochrome P450 2C19 (Homo sapiens) (P33261 whole entry, looked up): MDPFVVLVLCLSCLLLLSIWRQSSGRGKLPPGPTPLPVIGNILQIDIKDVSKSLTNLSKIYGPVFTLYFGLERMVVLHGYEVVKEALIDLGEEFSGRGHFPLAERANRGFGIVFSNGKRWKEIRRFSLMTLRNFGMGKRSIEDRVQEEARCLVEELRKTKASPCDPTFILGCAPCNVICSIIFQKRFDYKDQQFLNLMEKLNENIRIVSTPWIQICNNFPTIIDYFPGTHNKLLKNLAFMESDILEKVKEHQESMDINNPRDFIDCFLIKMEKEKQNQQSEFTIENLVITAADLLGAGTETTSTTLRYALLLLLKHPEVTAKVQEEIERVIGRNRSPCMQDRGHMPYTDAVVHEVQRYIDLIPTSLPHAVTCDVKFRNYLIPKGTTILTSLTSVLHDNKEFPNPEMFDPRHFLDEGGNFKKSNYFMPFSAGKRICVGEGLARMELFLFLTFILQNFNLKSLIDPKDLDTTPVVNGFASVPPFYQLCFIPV
# Method in brief: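 NADPH-dependent conversion of Luciferin-H EGE (10uM, at KM) by 5nM enzyme in 50mM KPO4, 60 min at 37C following 10 min compound preincubation. Stopped with luciferin detection buffer; luminescence read after 20 min.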
smiles,measurement,setting,value
Cn1cccc1C(=O)N1CCC2(CCCN(C(=O)Nc3cccc(F)c3)C2)CC1,Potency,[1],> 11.4 µM
COc1ccccc1CN1CC[C@@]2(CCCN(C(=O)c3ccco3)C2)C1,Potency,[1],> 11.4 µM
same,Potency,[2],501 nM (active)
same,activation,[3],6.4%
N#Cc1ccc(CN2CCCC3(CCN(C(=O)c4cc(C(F)(F)F)cc(C(F)(F)F)c4)CC3)C2)cc1,Potency,[1],> 11.4 µM
Cc1ccccc1-c1cncnc1N1CCNCC1,Potency,[1],> 11.4 µM
same,Potency,[4],inactive
same,outcome,[5],inactive
CN(C)C(=O)c1ccc(-c2nc(NCc3cccnc3)c3ccccc3n2)cc1,Potency,[1],> 11.4 µM
same,Potency,[3],3.16 µM (active)
same,outcome,[5],inactive
COc1ccccc1CN1CC[C@@]2(CCCN(C(=O)c3ccncc3)C2)C1,Potency,[1],> 11.4 µM
O=C(c1cnccn1)N1CCC2(CCN(Cc3ccncc3)CC2)CC1,Potency,[1],> 11.4 µM
same,activation,[3],2.3%
C[C@@H](CCc1ccccc1)NC[C@H](O)c1ccc(O)c(C(N)=O)c1,Potency,[2],3.98 µM (active) and 2 µM (active)
same,outcome,[6],inactive
same,Potency,[7],inactive
O=C(c1ccccc1)c1ccc2n1CC[C@H]2C(=O)O,Potency,[7],inactive
C[C@@H]1COc2c(N3CCN(C)CC3)c(F)cc3c(=O)c(C(=O)O)cn1c23,outcome,[6],inactive
same,Potency,[7],inactive
Cn1c(=O)c(-c2ccccc2)nc2cnc(N3CCNCC3)nc21,Potency,[1],> 11.4 µM
same,Potency,[3],3.16 µM (active)
N#CCCn1c(=O)c(CCc2ccccc2)nc2cnc(N3CCOCC3)nc21,Potency,[1],> 11.4 µM
CC(=O)[C@@H]1CC[C@@H]2[C@@H]3CCC4=CC(=O)CC[C@@]4(C)[C@H]3CC[C@]21C,Potency,[8],inactive
same,Potency,[2],inactive
CCCCCN(CCCCC)C(=O)[C@H](CCC(=O)O)NC(=O)c1ccc(Cl)c(Cl)c1,Potency,[9],3.98 µM (active)
same,Potency,[10],inactive
same,Potency,[11],inactive
same,outcome,[6],inactive
O=c1c(CCc2ccccc2)nc2cnc(N3CCOCC3)nc2n1C[C@H]1CCCO1,Potency,[1],> 11.4 µM
C[C@@H]1c2cccc(O)c2C(O)=C2C(=O)[C@@]3(O)C(O)=C(C(N)=O)C(=O)[C@@H](N(C)C)[C@@H]3[C@@H](O)[C@@H]21,Potency,[11],inactive
CC[C@]1(C)CC(=O)NC1=O,Potency,[10],inactive
same,outcome,[12],inactive
O[C@@](CCN1CCCCC1)(c1ccccc1)C1CCCCC1,Potency,[2],5.01 µM (active) and 1.26 µM (active)
O=C(c1cc(C(F)(F)F)cc(C(F)(F)F)c1)N1CCC2(CCCN(c3ccncc3)C2)CC1,Potency,[1],> 11.4 µM
CC(=O)OCC1=C(C(=O)O)N2C(=O)[C@@H](NC(=O)Cc3cccs3)[C@@H]2SC1,activation,[3],-3.21% and -0.503%
same,Potency,[11],inactive
same,Potency,[13],25.1 µM (active)
COc1ccc(-c2nc3cnc(N4CCNCC4)nc3n(C3CC3)c2=O)cc1,Potency,[1],> 11.4 µM
same,Potency,[9],7.94 µM (active)
same,Potency,[3],3.16 µM (active)
CN1C(=O)CC[C@@H]1c1cccnc1,Potency,[9],inactive
same,Potency,[2],inactive
same,Potency,[10],inactive
same,Potency,[14],inactive
same,Potency,[11],inactive
same,outcome,[6],inactive
same,outcome,[12],inactive
CC(=O)OCC1=C(C(=O)O)N2C(=O)[C@@H](NC(=O)CSc3ccncc3)[C@@H]2SC1,Potency,[10],inactive
same,Potency,[11],inactive
same,Potency,[13],15.8 µM (active)
same,outcome,[12],inactive
same,Potency,[7],inactive
Cc1cccc(CNc2ncnc3ccc(-c4cccc(NS(C)(=O)=O)c4)cc23)c1,Potency,[1],> 11.4 µM
same,Potency,[4],inactive
same,outcome,[5],inactive
